Assay results as given in PubChem BioAssay (EPA / NIEHS).
A structure can be active in one record and inactive in another. Active and inactive are the calls of the source. Rule for the calls: active = hit-call score of the fitted dose curve at least 0.9, where 1 is the maximum; inactive = score below 0.9.

Tests used:
[1] = ATG_GLI_CIS: Attagene CIS-FACTORIAL HepG2 Assay for human Zinc Finger Protein GLI1 (AID 2282945); conditions: HepG2, Attagene cis-factorial reporter mRNA, GLI element; actives raise or lower the signal
Method in brief: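 Transiently transfected HepG2 cells report endogenous transcription factor activity via cis-element-driven reporter units. After 24 h compound exposure, reporter mRNA was measured by RT-PCR with capillary electrophoresis; bidirectional fitting against DMSO baseline.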

[2] = ATG_GRE_CIS: Attagene CIS-FACTORIAL HepG2 Assay for human Glucocorticoid Response Elements (GRE) (AID 2282947); conditions: HepG2 GRE cis-reporter, Attagene multiplex mRNA; actives raise or lower the signal
Method in brief: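 Fluorescence intensity of reporter-specific cDNA fragments, separated by capillary electrophoresis, provides the signal. Constructs carry cis-regulating promoters in transiently transfected HepG2 liver cells; 24 h incubation; fitting is bidirectional against DMSO.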

[3] = ATG_ISRE_CIS: Attagene CIS-FACTORIAL HepG2 Assay for human Interferon Regulatory Factor 1 (IRF1) binding to an Interferon-Stimulated Response Element (ISRE) (AID 2282948); conditions: HepG2 ISRE cis-reporter (Attagene), mRNA transcription readout; actives raise or lower the signal
Method in brief: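 Signal reflects induction or loss of ISRE-linked reporter mRNA in transiently transfected HepG2 cells after a 24 h treatment, detected by fluorescent RT-PCR fragments on capillary electrophoresis and normalised to DMSO.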

[4] = ATG_M_32_CIS: Attagene CIS-FACTORIAL HepG2 Assay for M32 Transcription Factor (Internal Marker) (AID 2282949); conditions: HepG2 Attagene cis-factorial M32 reporter, mRNA; actives raise or lower the signal;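 note: background control marker of the multiplexed CIS panel rather than a real target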
Method in brief: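 HepG2 human liver cells transiently transfected with cis-promoter-driven multiple reporter transcription units, dosed 24 h. Reporter mRNA quantified by RT-PCR, FAM-labelled primer extension, HpaI digest and capillary electrophoresis; bidirectional fit versus DMSO baseline.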

[5] = ATG_M_06_CIS: Attagene CIS-FACTORIAL HepG2 Assay for M06 Transcription Factor (Internal Marker) (AID 2282950); conditions: HepG2 Attagene CIS-FACTORIAL M06 internal marker reporter; actives raise or lower the signal
Method in brief: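 Fluorescence-labelled RT-PCR products from cis-promoter reporter units, cut with HpaI and resolved by capillary electrophoresis, give the signal. Cells are human HepG2, dosed for 24 h. Serves as background control, fitted relative to DMSO.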

[6] = target: Hypoxia-inducible factor 1-alpha (Homo sapiens) (UniProt Q16665); experiment: ATG_HIF1a_CIS: Attagene CIS-FACTORIAL HepG2 Assay for human Hypoxia Inducible Factor 1 (HIF1A) (AID 2282951); conditions: HepG2 Attagene cis-factorial HIF1a reporter transcription; actives raise or lower the signal
Hypoxia-inducible factor 1-alpha (Homo sapiens), sequence (Q16665 whole entry, looked up): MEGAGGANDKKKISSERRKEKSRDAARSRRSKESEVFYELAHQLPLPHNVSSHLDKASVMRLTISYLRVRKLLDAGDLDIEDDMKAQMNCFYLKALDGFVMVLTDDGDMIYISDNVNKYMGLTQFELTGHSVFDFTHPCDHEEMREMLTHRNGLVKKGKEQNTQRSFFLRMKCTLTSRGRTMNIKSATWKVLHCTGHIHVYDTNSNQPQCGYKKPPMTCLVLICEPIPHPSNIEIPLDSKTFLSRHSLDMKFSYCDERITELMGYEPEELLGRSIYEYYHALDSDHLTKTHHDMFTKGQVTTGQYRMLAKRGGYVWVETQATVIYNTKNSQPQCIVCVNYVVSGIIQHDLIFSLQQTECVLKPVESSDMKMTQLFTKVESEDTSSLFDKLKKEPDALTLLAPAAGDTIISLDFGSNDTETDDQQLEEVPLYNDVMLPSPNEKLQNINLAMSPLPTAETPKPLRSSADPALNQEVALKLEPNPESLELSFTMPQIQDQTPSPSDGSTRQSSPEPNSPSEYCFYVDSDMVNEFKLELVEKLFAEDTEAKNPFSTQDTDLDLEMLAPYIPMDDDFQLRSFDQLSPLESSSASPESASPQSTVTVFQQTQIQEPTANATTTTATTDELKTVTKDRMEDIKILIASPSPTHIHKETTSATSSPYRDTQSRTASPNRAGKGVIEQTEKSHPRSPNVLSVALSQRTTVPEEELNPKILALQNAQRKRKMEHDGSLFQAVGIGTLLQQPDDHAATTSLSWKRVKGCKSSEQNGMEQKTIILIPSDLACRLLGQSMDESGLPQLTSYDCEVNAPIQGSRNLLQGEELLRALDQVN
Method in brief: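 Dosed 24 h, transfected HepG2 cells yielded total RNA whose reporter transcripts were RT-PCR-amplified and sized by capillary electrophoresis using fluorescent labelling; DMSO defined baseline, with gain and loss of signal both fitted.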

[7] = target: Hepatocyte nuclear factor 6 (Homo sapiens) (UniProt Q9UBC0); experiment: ATG_HNF6_CIS: Attagene CIS-FACTORIAL HepG2 Assay for human Hepatocyte Nuclear Factor 6 (HNF6) (AID 2282952); conditions: HepG2 Attagene cis-factorial HNF6 reporter transcription; actives raise or lower the signal
Hepatocyte nuclear factor 6 (Homo sapiens), sequence (Q9UBC0 whole entry, looked up, the tested form may be a part): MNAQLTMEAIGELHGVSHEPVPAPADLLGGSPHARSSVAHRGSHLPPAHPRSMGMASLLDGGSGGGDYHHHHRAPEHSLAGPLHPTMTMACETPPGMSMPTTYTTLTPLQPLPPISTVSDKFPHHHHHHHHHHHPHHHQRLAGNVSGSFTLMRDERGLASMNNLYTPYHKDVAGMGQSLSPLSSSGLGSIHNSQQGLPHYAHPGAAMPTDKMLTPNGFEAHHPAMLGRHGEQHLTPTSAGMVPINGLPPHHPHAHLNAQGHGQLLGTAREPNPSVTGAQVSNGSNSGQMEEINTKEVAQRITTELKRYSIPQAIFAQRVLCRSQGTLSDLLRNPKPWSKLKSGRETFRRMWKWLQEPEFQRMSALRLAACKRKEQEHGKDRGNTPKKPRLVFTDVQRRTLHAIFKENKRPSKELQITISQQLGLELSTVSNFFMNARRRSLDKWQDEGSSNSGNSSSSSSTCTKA
Method in brief: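 Using cis-element reporters in HepG2 liver cells, the assay tracks endogenous factor-driven transcription 24 h post-dosing. Signal comes from 6-FAM-labelled, HpaI-digested RT-PCR fragments, with gain or loss scored against DMSO.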

[8] = target: Heat shock factor protein 1 (Homo sapiens) (UniProt Q00613); experiment: ATG_HSE_CIS: Attagene CIS-FACTORIAL HepG2 Assay for human Heat Shock Transcription Factor 1 (HSE) (AID 2282953); conditions: HepG2 HSE cis-reporter, Attagene RNA transcription; actives raise or lower the signal
Heat shock factor protein 1 (Homo sapiens), sequence (Q00613 whole entry, looked up): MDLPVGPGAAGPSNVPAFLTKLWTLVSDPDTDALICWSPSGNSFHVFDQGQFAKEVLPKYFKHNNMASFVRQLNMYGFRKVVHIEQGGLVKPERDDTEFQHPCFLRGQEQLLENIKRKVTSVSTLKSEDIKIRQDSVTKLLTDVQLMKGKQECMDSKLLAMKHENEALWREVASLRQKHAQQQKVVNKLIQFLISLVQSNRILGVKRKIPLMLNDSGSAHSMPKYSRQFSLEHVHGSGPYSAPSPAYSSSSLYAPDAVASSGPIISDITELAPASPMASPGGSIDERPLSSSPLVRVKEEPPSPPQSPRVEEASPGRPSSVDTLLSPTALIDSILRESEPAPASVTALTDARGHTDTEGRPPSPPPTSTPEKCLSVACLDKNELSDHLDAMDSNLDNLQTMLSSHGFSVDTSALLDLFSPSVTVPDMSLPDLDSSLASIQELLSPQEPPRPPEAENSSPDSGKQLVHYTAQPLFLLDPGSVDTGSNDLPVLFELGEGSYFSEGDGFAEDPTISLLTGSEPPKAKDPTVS
Method in brief: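 After a 24 h incubation with test chemical, transfected HepG2 cells were harvested for RNA; reporter transcripts were measured by RT-PCR and capillary electrophoresis. Values reflect gain or loss of signal relative to DMSO.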

[9] = ATG_MRE_CIS: Attagene CIS-FACTORIAL HepG2 Assay for human Metal Responsive Element (MRE) (AID 2282954); conditions: HepG2 MRE cis-reporter transcription, Attagene multiplex; actives raise or lower the signal
Method in brief: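 Measured here is mRNA induction from an MRE cis-element reporter in HepG2 after 24 h, quantified by fluorescence of labelled RT-PCR products on capillary electrophoresis; gain- and loss-of-signal fits use DMSO as baseline.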

[10] = target: Bile acid receptor (Homo sapiens) (UniProt Q96RI1); experiment: ATG_IR1_CIS: Attagene CIS-FACTORIAL HepG2 Assay for human Nuclear Receptor Subfamily 1 Group H Member 4 (NR1H4), IR1 submotif (AID 2282946); conditions: IR1 reporter transcription, actives raise or lower the signal
Bile acid receptor (Homo sapiens), sequence (Q96RI1 whole entry, looked up): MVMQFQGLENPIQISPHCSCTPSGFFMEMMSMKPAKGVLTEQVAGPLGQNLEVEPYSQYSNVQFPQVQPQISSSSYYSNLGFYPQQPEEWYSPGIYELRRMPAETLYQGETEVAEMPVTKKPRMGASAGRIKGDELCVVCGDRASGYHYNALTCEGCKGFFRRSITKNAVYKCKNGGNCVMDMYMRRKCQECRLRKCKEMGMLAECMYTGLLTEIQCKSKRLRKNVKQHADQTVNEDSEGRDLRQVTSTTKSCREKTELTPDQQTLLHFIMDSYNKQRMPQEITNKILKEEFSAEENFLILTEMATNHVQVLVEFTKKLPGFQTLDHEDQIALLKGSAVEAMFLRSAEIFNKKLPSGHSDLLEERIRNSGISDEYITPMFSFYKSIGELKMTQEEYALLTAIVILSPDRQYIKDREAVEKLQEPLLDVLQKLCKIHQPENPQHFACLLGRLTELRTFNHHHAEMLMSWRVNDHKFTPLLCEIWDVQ
Method in brief: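 Fluorescence of capillary-separated, HpaI-digested RT-PCR reporter products gave IR1-element mRNA induction in HepG2 cells 24 h after dosing. Endogenous transcription factors drove the cis-regulated reporters; activity was fitted bidirectionally against DMSO.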

Measured: AC50

c1ccc2c(c1)-c1cccc3c1c-2cc1ccccc13
inactive: [1] | [2] | [3] | [4] | [5] | [6] | [7] | [8] | [9]
active: [6] 4.67 µM

CC(C)CC(C)O (stereo not drawn)
not listed: [2]
inactive: all other assays above

CCCCCCCC/C=C\CCCCCCCC(=O)OC[C@@H](O)[C@H]1OC[C@H](O)[C@H]1O
not listed: [10]
inactive: all other assays above

OCc1ccccc1
not listed: [10]
inactive: all other assays above

Cn1c(=O)c2[nH]cnc2n(C)c1=O
not listed: [2] | [6]
inactive: all other assays above

COCc1nnc(-c2ccc[n+]([O-])c2)n1-c1c(Cl)c(Cl)cc2[nH]c(=O)c(=O)[nH]c12
not listed: [2]
inactive: all other assays above

OC(CCl)CCl
not listed: [10]
inactive: all other assays above

OCCOCCOCCO
not listed: [10]
inactive: all other assays above

OC(Cn1cncn1)(Cn1cncn1)c1ccc(F)cc1F
not listed: [10]
inactive: all other assays above

CCc1ccc(O)c(C(C)(C)C)c1
active: [6] 56.3 µM
not listed: [10]
inactive: all other assays above

O=C(O)c1cccc(C[C@@H]2COc3ccc(OCc4nc5cc(F)ccc5s4)cc3[C@@H]2O)c1
active: [3] 163 µM | [8] 168 µM | [9] 154 µM
not listed: [10]
inactive: all other assays above

c1ccc2ncccc2c1
not listed: [10]
inactive: all other assays above

O=S1(=O)CCCO1
not listed: [10]
inactive: all other assays above

OCCNCCO
not listed: [10]
inactive: all other assays above

CCOc1ccc2[nH]cc(C(=O)NCc3ccccc3)c(=O)c2n1
not listed: [2]
inactive: all other assays above

Cn1cc[nH]c1=S
inactive: [1] | [3] | [4] | [5] | [8] | [9]

OCC(CO)(CO)CO
not listed: [2] | [10]
inactive: all other assays above

NC(=O)NN=Cc1ccc([N+](=O)[O-])o1
not listed: [6] | [10]
inactive: all other assays above

C=CN1CCCC1=O
not listed: [2] | [10]
inactive: all other assays above

CCn1nc(C)c2c1C(=O)NCC(c1ccc(O)cc1)=N2
not listed: [10]
inactive: all other assays above

CCCCOC(=O)c1ccccc1
not listed: [8] | [10]
inactive: all other assays above

CC[C@H](C)C(=O)O[C@H]1C[C@H](O)C=C2C=C[C@H](C)[C@H](CC[C@@H](O)C[C@@H](O)CC(=O)O)[C@H]21
not listed: [10]
inactive: all other assays above

CCCCCCCC1CCC(=O)O1 (stereo not drawn)
not listed: [7] | [10]
inactive: all other assays above

O=C1CN(N=Cc2ccc([N+](=O)[O-])o2)C(=O)N1
active: [6] 27.3 µM
not listed: [7] | [10]
inactive: all other assays above

CCCCCCCCCCCCCCO
active: [7] 177 µM | [8] 117 µM
not listed: [2] | [10]
inactive: all other assays above

O=C(NO)C1(NS(=O)(=O)c2ccc(Oc3ccc(F)cc3)cc2)CCOCC1
not listed: [10]
inactive: all other assays above

OC[C@H]1O[C@@H]2O[C@H]3[C@H](O)[C@@H](O)[C@@H](O[C@H]4[C@H](O)[C@@H](O)[C@@H](O[C@H]5[C@H](O)[C@@H](O)[C@@H](O[C@H]6[C@H](O)[C@@H](O)[C@@H](O[C@H]7[C@H](O)[C@@H](O)[C@@H](O[C@H]1[C@H](O)[C@H]2O)O[C@@H]7CO)O[C@@H]6CO)O[C@@H]5CO)O[C@@H]4CO)O[C@@H]3CO
not listed: [10]
inactive: all other assays above

O=c1[nH]cnc2c1ncn2[C@H]1CC[C@@H](CO)O1
not listed: [8] | [10]
inactive: all other assays above

NNC(=O)c1ccncc1
not listed: [6] | [10]
inactive: all other assays above

O=C(O)CO
not listed: [2] | [10]
inactive: all other assays above

CCCCN1C(=O)[C@@H]([C@H](O)C2CCCCC2)NC(=O)C12CCN(Cc1ccc(Oc3ccc(C(=O)O)cc3)cc1)CC2
active: [3] 93.5 µM | [9] 75.8 µM
not listed: [2] | [10]
inactive: all other assays above

c1ccc(C(O[C@@H]2CCCN(CCc3ccc4c(c3)OCO4)C2)c2ccccc2)cc1
active: [6] 47.1 µM | [8] 55 µM | [9] 33 µM
not listed: [10]
inactive: all other assays above

O=C(N[C@H](CO)[C@H](O)c1ccc([N+](=O)[O-])cc1)C(Cl)Cl
not listed: [2] | [6] | [10]
inactive: all other assays above

CCOC(N)=O
not listed: [2] | [10]
inactive: all other assays above

NC(N)=O
not listed: [2] | [10]
inactive: all other assays above

CC(=O)c1ccccc1
not listed: [2] | [10]
inactive: all other assays above

CCCCCCCCN(C)C
not listed: [8] | [10]
inactive: all other assays above

Cc1ccc(S(=O)(=O)NC(=O)NN2CCCCCC2)cc1
not listed: [6] | [10]
inactive: all other assays above

NC(=O)N1c2ccccc2C=Cc2ccccc21
not listed: [2] | [10]
inactive: all other assays above

COS(C)(=O)=O
not listed: [10]
inactive: all other assays above

CC(C)c1nnc2ccc(-c3ocnc3-c3cc(F)ccc3F)cn12
active: [9] 100 µM
not listed: [7] | [10]
inactive: all other assays above

CCCC(CCC)C(=O)O
not listed: [7] | [10]
inactive: all other assays above

CNC(C)=O
not listed: [10]
inactive: all other assays above
